Active and inactive are the calls of the source. Rule for the calls: active = hit-call score of the fitted dose curve at least 0.9, where 1 is the maximum; inactive = score below 0.9.

The results in this text go back to PubChem BioAssay (EPA / NIEHS).

Chain of Hepatocyte nuclear factor 3-beta (Homo sapiens) (Q9Y261 whole entry, looked up): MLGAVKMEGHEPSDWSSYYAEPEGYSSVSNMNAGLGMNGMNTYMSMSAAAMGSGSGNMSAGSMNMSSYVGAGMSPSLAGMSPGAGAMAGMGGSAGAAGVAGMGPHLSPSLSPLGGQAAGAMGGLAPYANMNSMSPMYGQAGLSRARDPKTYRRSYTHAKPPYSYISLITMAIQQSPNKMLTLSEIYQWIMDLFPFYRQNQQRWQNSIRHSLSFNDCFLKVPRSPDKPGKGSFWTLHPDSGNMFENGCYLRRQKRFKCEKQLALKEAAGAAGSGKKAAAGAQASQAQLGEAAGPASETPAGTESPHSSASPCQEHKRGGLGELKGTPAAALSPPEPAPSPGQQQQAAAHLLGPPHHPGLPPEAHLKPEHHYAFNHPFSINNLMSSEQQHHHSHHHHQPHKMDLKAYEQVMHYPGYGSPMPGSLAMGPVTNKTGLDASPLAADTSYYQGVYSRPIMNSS

The first experiment concerns the target Hepatocyte nuclear factor 3-beta (Homo sapiens) (UniProt Q9Y261). The experiment in a line: ATG_FoxA2_CIS: Attagene CIS-FACTORIAL HepG2 Assay for human Forkhead box A2 (FOXA2) (AID 2282942). The conditions noted are these: HepG2 cis-reporter transcription factor activity, 24 h; actives raise or lower the signal. Put shortly:
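Multiplexed cis-element reporter assay in transiently transfected HepG2. Twenty-four hours post-dosing, RNA was reverse-transcribed, amplified, FAM-labelled, HpaI-digested and separated by CE. Activity gain or loss relative to DMSO.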
Regarding `CC(C)=CCC[C@H](C)CCO`, the outcome was inactive.
With `CCCCC/C=C\C/C=C\CCCCCCCC(=O)OC`, the molecule was called inactive.
On the same count and under the same terms, in the case of `S=C(NC1CCCCC1)NC1CCCCC1` it was “inactive”.
The same measure, in the same setting: in the case of `Cc1cccc(OCCOc2cccc(C)c2)c1` it was “inactive”.
Take `O=S(=O)(Oc1ccc(Cl)cc1Cl)c1ccccc1`: the result was inactive.
On to `CC(C)CCCC(C)CC=O` (stereo not given), for which the outcome was inactive.
As to `CC(C)(C)C(=O)CCc1ccc(Cl)cc1`, the result was inactive.
In the case of `O=CN1CCCCC1`, the outcome was inactive.
For the molecule `O=Cc1ccc(CO)o1`, the result was inactive.
Consider `CO[Si](CCC1CCC2OC2C1)(OC)OC` (stereo not given), for which the outcome was inactive.
As for `N#[N+]c1ccc2c(S(=O)(=O)[O-])cccc2c1O`, the molecule was called inactive.
`Cc1cc(=O)n(-c2ccccc2)n1C`: the molecule was called inactive.
As to `N[C@H]1C(O)O[C@H](CO)[C@H](O)[C@@H]1O` (stereo not given in full), the call was inactive.
Turning to `O=C(c1ccccc1)c1ccc(O)c(O)c1O`, the molecule was classed as inactive.
Consider `Cc1cccc(C(=O)O)c1`, for which the result was inactive.
Regarding `COC(=O)c1c(C)cc(O)c(C)c1O`, the call was inactive.
As to `Cc1cc(C)c(C)c(O)c1`, the molecule was classed as inactive.
Still for that read-out and setting: in the case of `O=S1(=O)OC(c2ccc(O)cc2)(c2ccc(O)cc2)c2ccccc21` it was “inactive”.
With `CCN(Cc1cccc(S(=O)(=O)O)c1)c1ccc(C(=C2C=CC(=[N+](CC)Cc3cccc(S(=O)(=O)[O-])c3)C=C2)c2ccccc2)cc1`, the outcome was inactive.
On to `O=C(Nc1ccccc1)c1ccccc1O`, for which the call was inactive.
The same measure, in the same setting: in the case of `CC(=O)NS(=O)(=O)c1ccc(N)cc1` it was “inactive”; in that of `CCO[Si](CCCN=C=O)(OCC)OCC`, “inactive”.
`C=C(C)CCO`: the result was inactive.
As for `CCCCCCCCCCc1ccccc1`, the molecule was classed as inactive.
As to `CCCCCCC(O)CO` (stereo not given), the result was inactive.
Consider `CCOC(=O)[C@H](C)O`, for which the call was inactive.
Consider `CC(=O)OCCC1CCCCC1`, for which the outcome was inactive.
On to `O=C1CCCC(=O)O1`, for which the molecule was called inactive.
As for `CCCCC(CC)CCC(CC(C)C)OS(=O)(=O)O` (stereo not given), the molecule was classed as inactive.
`CC(CC=O)c1ccccc1` (stereo not given): the molecule was called inactive.
For `CC1=CC[C@H]2C[C@@H]1C2(C)C`, the call was inactive.
In the case of `O=C1c2cccc(O)c2C(=O)c2c(O)cc(CO)cc21`, the result was inactive.
Same read-out and setting: as for `C(=CC=Nc1ccccc1)C=CNc1ccccc1`, the entry is “inactive”; as for `C#CC1(O)CC[C@H]2[C@@H]3CCC4=CCCC[C@@H]4[C@H]3CC[C@@]21C` (stereo not given in full), “inactive”.
As to `COc1cc(NC(=O)CC(C)=O)c(OC)cc1Cl`, the molecule was classed as inactive.
For the molecule `CNC(=S)N(C)C`, the result was inactive.
On to `COc1ccc(-c2coc3cc(O)ccc3c2=O)cc1`, for which the call was inactive.
`O=c1n(CCO)c(=O)n(CCO)c(=O)n1CCO`: the outcome was inactive.
In the case of `CC(=O)C=CC1C(C)=CCC(C)C1(C)C` (stereo not given), the molecule was classed as inactive.
On to `C=C(C)[C@H]1CC=C(C)CC1`, for which the call was inactive.

Test system in another experiment: not listed separately
Nature of the experiment: ATG_FoxO_CIS: Attagene CIS-FACTORIAL HepG2 Assay for human Forkhead box O (FoxO) (AID 2282943). Conditions: HepG2 Attagene cis-reporter, FoxO element, mRNA; actives raise or lower the signal. Put shortly: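 HepG2, transient MRTU transfection (cis element, endogenous TFs). Dose 24 h. TriZol RNA → oligo(dT) RT → PCR → 6-FAM primer extension → HpaI cut → CE. Gain/loss vs DMSO.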
As for `CC(C)=CCC[C@H](C)CCO`, the molecule was called inactive.
`CCCCC/C=C\C/C=C\CCCCCCCC(=O)OC`: the call was inactive.
For `S=C(NC1CCCCC1)NC1CCCCC1`, the result was inactive.
As for `Cc1cccc(OCCOc2cccc(C)c2)c1`, the call was inactive.
`O=S(=O)(Oc1ccc(Cl)cc1Cl)c1ccccc1`: the call was inactive.
`CC(C)CCCC(C)CC=O` (stereo not given): the call was inactive.
Regarding `CC(C)(C)C(=O)CCc1ccc(Cl)cc1`, the molecule was classed as inactive.
As for `O=CN1CCCCC1`, the call was inactive.
Regarding `O=Cc1ccc(CO)o1`, the call was inactive.
With `CO[Si](CCC1CCC2OC2C1)(OC)OC` (stereo not given), the result was inactive.
Turning to `N#[N+]c1ccc2c(S(=O)(=O)[O-])cccc2c1O`, the call was inactive.
Still for that read-out and setting: as for `Cc1cc(=O)n(-c2ccccc2)n1C`, the entry is “inactive”.
`N[C@H]1C(O)O[C@H](CO)[C@H](O)[C@@H]1O` (stereo not given in full): the outcome was inactive.
As to `O=C(c1ccccc1)c1ccc(O)c(O)c1O`, the molecule was called inactive.
On to `Cc1cccc(C(=O)O)c1`, for which the outcome was inactive.
As to `COC(=O)c1c(C)cc(O)c(C)c1O`, the outcome was inactive.
With `Cc1cc(C)c(C)c(O)c1`, the molecule was called inactive.
Regarding `O=S1(=O)OC(c2ccc(O)cc2)(c2ccc(O)cc2)c2ccccc21`, the molecule was classed as inactive.
On the same count and under the same terms, as for `CCN(Cc1cccc(S(=O)(=O)O)c1)c1ccc(C(=C2C=CC(=[N+](CC)Cc3cccc(S(=O)(=O)[O-])c3)C=C2)c2ccccc2)cc1`, the entry is “inactive”.
`O=C(Nc1ccccc1)c1ccccc1O`: the molecule was called inactive.
`CC(=O)NS(=O)(=O)c1ccc(N)cc1`: the outcome was inactive.
Regarding `CCO[Si](CCCN=C=O)(OCC)OCC`, the molecule was classed as inactive.
Take `C=C(C)CCO`: the outcome was inactive.
Turning to `CCCCCCCCCCc1ccccc1`, the call was inactive.
On the same count and under the same terms, as for `CCCCCCC(O)CO` (stereo not given), the entry is “inactive”.
Take `CCOC(=O)[C@H](C)O`: the result was inactive.
The same measure, in the same setting: in the case of `CC(=O)OCCC1CCCCC1` it was “inactive”; in that of `O=C1CCCC(=O)O1`, “inactive”.
As for `CCCCC(CC)CCC(CC(C)C)OS(=O)(=O)O` (stereo not given), the molecule was classed as inactive.
Turning to `CC(CC=O)c1ccccc1` (stereo not given), the outcome was inactive.
As to `CC1=CC[C@H]2C[C@@H]1C2(C)C`, the molecule was called inactive.
With `O=C1c2cccc(O)c2C(=O)c2c(O)cc(CO)cc21`, the outcome was inactive.
For `C(=CC=Nc1ccccc1)C=CNc1ccccc1`, the result was inactive.
For the molecule `C#CC1(O)CC[C@H]2[C@@H]3CCC4=CCCC[C@@H]4[C@H]3CC[C@@]21C` (stereo not given in full), the molecule was called inactive.
For the molecule `COc1cc(NC(=O)CC(C)=O)c(OC)cc1Cl`, the molecule was called inactive.
In the case of `CNC(=S)N(C)C`, the molecule was called inactive.
For `COc1ccc(-c2coc3cc(O)ccc3c2=O)cc1`, the call was inactive.
As for `O=c1n(CCO)c(=O)n(CCO)c(=O)n1CCO`, the call was inactive.
With `CC(=O)C=CC1C(C)=CCC(C)C1(C)C` (stereo not given), the molecule was classed as inactive.
With `C=C(C)[C@H]1CC=C(C)CC1`, the result was inactive.
